Screening data as filed in PubChem BioAssay.
Shown are actives, neighbours in structure and some others; about 11% of the full set was active somewhere.
PNC assembly inh – High Content Assay for Compounds that inhibit the Assembly of the Perinucleolar Compartment; PC3M PTB-GFP, PNC prevalence imaging, 16 h; hits give low values; activity change (PNC), negative = inhibition, % at 10 µM; AID 2417, 2010; 140,000 compounds, 3.1% hits;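 active = readout at or below -70, meaning at least 70% loss of cells showing the perinucleolar compartment, a nuclear body marking cancer cells; inconclusive = readout between -30 and a set limit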;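 note: plate controls were DMSO wells for no effect and camptothecin positive control wells for full effect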
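PC3M cells stably expressing PTB-GFP, 750–1000 cells/well, treated 16 h at 37 °C with compound (23 nl of library stock), in duplicate. After paraformaldehyde fixation and Hoechst stain, imaged at 20x; PNC prevalence scored by image analysis.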
JMJD2E inh – qHTS Assay for Inhibitors of Human Jumonji Domain Containing 2E (JMJD2E); Lysine-specific demethylase 4E (Homo sapiens), B2RXH2; JMJD2E catalytic domain, FDH-coupled NADH fluorescence (FDH is formaldehyde dehydrogenase); Potency, µM (series often up to 57.1 µM), for inactives: at the top dose activity change, negative = inhibition, usual class: inhibitors; 230,000 compounds, 1.6% hits;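 note: potency is the fitted concentration of half-maximal effect; 0% = wells with enzyme and -100% = buffer wells without enzyme; nearly all actives have a fitted effect of over 50% in size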
Target sequence (B2RXH2 1-337 limits assumed): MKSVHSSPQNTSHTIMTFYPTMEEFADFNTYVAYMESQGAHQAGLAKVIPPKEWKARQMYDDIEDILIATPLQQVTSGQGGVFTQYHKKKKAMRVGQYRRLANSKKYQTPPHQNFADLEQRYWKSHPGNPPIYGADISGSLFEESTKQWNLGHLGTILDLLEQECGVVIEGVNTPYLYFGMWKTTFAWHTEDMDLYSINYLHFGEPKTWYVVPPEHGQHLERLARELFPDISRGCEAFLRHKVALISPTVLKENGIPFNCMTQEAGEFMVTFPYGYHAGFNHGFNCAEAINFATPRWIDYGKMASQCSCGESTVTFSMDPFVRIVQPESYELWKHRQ
HPGD block – qHTS Assay for Inhibitors of HPGD (15-Hydroxyprostaglandin Dehydrogenase); 15-hydroxyprostaglandin dehydrogenase [NAD(+)] (Homo sapiens), P15428; purified HPGD, NADH fluorescence kinetic, PGE2 substrate; Potency, µM, for the others: at the top dose activity change, negative = inhibition, hits mostly inhibitors; 150,000 compounds, 4.3% hits; AID 894, 2007; note: potency is the fitted concentration of half-maximal effect
Target sequence (P15428 whole entry, looked up): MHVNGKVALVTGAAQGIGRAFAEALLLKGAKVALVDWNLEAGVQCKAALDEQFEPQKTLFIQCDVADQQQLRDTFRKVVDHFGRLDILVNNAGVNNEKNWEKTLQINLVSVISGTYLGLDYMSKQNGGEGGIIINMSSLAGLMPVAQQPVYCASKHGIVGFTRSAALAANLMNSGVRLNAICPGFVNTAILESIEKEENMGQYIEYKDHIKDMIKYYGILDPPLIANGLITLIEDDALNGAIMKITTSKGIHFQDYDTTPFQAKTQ
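20 nM HPGD preincubated 15 min at room temperature with compound in 50 mM Tris-HCl pH 8, 0.01% Tween 20. Started with 1 mM NAD+ and 30 uM prostaglandin E2; NADH fluorescence (360/450 nm) read 5 times over 30-s intervals, last minus first.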
ALDH1A1 block – qHTS Assay for Inhibitors of Aldehyde Dehydrogenase 1 (ALDH1A1); Aldehyde dehydrogenase 1A1 (Homo sapiens), P00352; Purified ALDH1A1, NADH fluorescence, propionaldehyde substrate; Potency, µM (highest dose often 75.3 µM), for the others: at the highest dose activity, negative = inhibition, usual class: inhibitors; 220,000 compounds, 7.3% hits; AID 1030, 2008;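 note: potency is the fitted concentration of half-maximal effect; plate controls were no enzyme wells and a reference inhibitor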
The depositor's hits bear a star; ! = not confirmed by another sample; [ ] = remark or other dose. Unless noted, calls come from the whole dose curve; as a rule, active = well fitted inhibition curve with a large enough effect (not every such curve was filed as active); inconclusive = small, poorly fitted or top-dose-only effect, or another doubt; inactive = no such curve, though single readings can be large or run the other way. Unless noted, % is set by controls: 0 for no effect and ±100 for the full control effect.

For COc1ccc(Cl)cc1NC(=O)C1CCCN(S(=O)(=O)c2cccc3nonc23)C1 (stereo unspecified) the results were PNC assembly inh -100*, JMJD2E inh 12%, HPGD block -18% and ALDH1A1 block -5%.
`CCc1ccc(N/C(SCc2ccccc2C)=C(/C#N)C(=O)NCc2ccco2)cc1` gave PNC assembly inh 61, JMJD2E inh 0%, HPGD block -16% and ALDH1A1 block -5%.
Screening CCN(Cc1ccccc1)C(=O)C1CCC(CNc2c(N3CCOCC3)c(=O)c2=O)CC1 (stereo unspecified) returned PNC assembly inh 32, JMJD2E inh 4%, HPGD block 25µM* and ALDH1A1 block 0%.
For Cc1ccc(C)c(N2CCN(C(=S)Nc3ccc4nc(N5CCN(C)CC5)cc(C)c4c3)CC2)c1 the results were JMJD2E inh inconclusive and ALDH1A1 block -7%.
`COc1ccc(CNC(=O)C(c2ccc(C)o2)N(C(=O)c2csnn2)c2ccc(C(C)C)cc2)cc1` (stereo unspecified) gave PNC assembly inh -22, JMJD2E inh -4%, HPGD block -11% and ALDH1A1 block 2µM*.
For COc1ccc(Oc2ncc3nc(-c4ccccc4)c(=O)n(CCC#N)c3n2)cc1 the results were HPGD block -22% and ALDH1A1 block inconclusive.
`CCC1=C2CC[C@H]3C(=O)N(CC(=O)OC)C(=O)[C@H]3[C@H]2[C@@]2(Cc3ccccc3)C(=NCCOC)OC(=O)N2C1=O` gave JMJD2E inh -8%, HPGD block -8% and ALDH1A1 block -10%.
For Cc1noc(C(=O)N2CC3(C)CC2CC(C)(C)C3)c1Cl (stereo unspecified) the results were PNC assembly inh inconclusive, JMJD2E inh -5%, HPGD block -8% and ALDH1A1 block 18µM*.
For CCNS(=O)(=O)c1cccc(C(=O)c2c(C)cc3ccccn23)c1 the results were PNC assembly inh -90*, JMJD2E inh -4%, HPGD block -13% and ALDH1A1 block 2%.
Screening COc1ccc(N2CCN(C(=O)C3CCN(S(=O)(=O)c4ccccc4)CC3)CC2)cc1 returned JMJD2E inh -24% and ALDH1A1 block -5%.
Cc1nn(C)c(C)c1S(=O)(=O)N(CC(=O)N1CCc2ccccc2C1)c1ccc(C(C)C)cc1 was read as PNC assembly inh 32, JMJD2E inh -3%, HPGD block -5% and ALDH1A1 block 11µM*.
CCn1c(SCC(=O)c2c(N)n(C)c(=O)n(C)c2=O)nnc1-c1ccccc1 was read as PNC assembly inh 15, JMJD2E inh 5%, HPGD block 1% and ALDH1A1 block 5%.
`Cc1ccc(NC(=O)C(=O)NCCCN2CCOCC2)c(C)c1` gave JMJD2E inh -7%.
`Cc1cc(C(=O)NNc2ccc(C(C)C)cc2)n(C(C)(C)C)n1` gave JMJD2E inh 1%.
Cc1ccc(S(=O)(=O)NCC2CCC(C(=O)NCc3ccc4c(c3)OCO4)CC2)cc1 (stereo unspecified) was read as PNC assembly inh 1, JMJD2E inh 14%, HPGD block -11% and ALDH1A1 block 7.1µM*.
`COc1ccc(C(C)=O)cc1CSc1nnc(-c2ccncc2)n1C` gave JMJD2E inh -1% and ALDH1A1 block 0%.
Screening CC1=CC(=O)N(c2ccn(C)n2)C1=O returned JMJD2E inh -6% and ALDH1A1 block 4%.
`O=c1c(-c2ccc(Cl)cc2)cnc2n1CCS2` gave JMJD2E inh -3% and ALDH1A1 block inconclusive.
COc1ccc(NS(=O)(=O)c2cccc(NC(=O)c3ccc(S(=O)(=O)N4CCCCCC4)cc3)c2)cc1 was read as PNC assembly inh -112*, JMJD2E inh 13%, HPGD block -13% and ALDH1A1 block inconclusive.
`COc1ccccc1C(=O)NNC1CC(=O)N(c2ccc3c(c2)OCCO3)C1=O` (stereo unspecified) gave PNC assembly inh 42, JMJD2E inh 8%, HPGD block -9% and ALDH1A1 block -7%.
Screening O=C(O)[C@H]1CCCN1 returned ALDH1A1 block 9%.
Screening CC(C)(C)C(=O)Nc1ccccc1C(=O)Nc1ccccn1 returned PNC assembly inh -100*, JMJD2E inh 5%, HPGD block -11% and ALDH1A1 block -12%.
Screening CC(C)C(=O)N1CCN(c2ccc([N+](=O)[O-])c(NC(C)c3ccccc3)c2)CC1 (stereo unspecified) returned PNC assembly inh -2, JMJD2E inh -1%, HPGD block -18% and ALDH1A1 block 22µM*.
`CO/N=C\c1ccc(C(=O)N2[C@H](c3ccc(C)cc3)[C@@H](C)CC[C@H]2C(=O)OC)cc1` gave ALDH1A1 block 5%[13.5 µM].
CCCCC/C=C\C/C=C\C/C=C\CCCCCCC(=O)O was read as JMJD2E inh 4%, HPGD block -13% and ALDH1A1 block -9%.
`O=C(NNS(=O)(=O)c1ccc(Br)cc1)c1csnn1` gave JMJD2E inh 18% and ALDH1A1 block 2%.
For CCCN1C(=O)SC(CC(=O)Nc2ccccc2)C1=O (stereo unspecified) the results were PNC assembly inh 38, JMJD2E inh 7%, HPGD block -3% and ALDH1A1 block 20µM*.
For Cc1csc(NC(=O)CCCSc2nc3ccccc3s2)n1 the results were PNC assembly inh -5, JMJD2E inh -5%, HPGD block 14µM* and ALDH1A1 block 10µM*.
Screening COc1ccc(OC)c(NC(=O)CSc2nnc(CNC(=O)COc3ccc(Cl)cc3)o2)c1 returned PNC assembly inh inconclusive, JMJD2E inh 1%, HPGD block -14% and ALDH1A1 block 20µM*.
For CC(/C=C/c1ccc(N(C)C)cc1)=N/N=C1/NC(=O)CC(C(=O)Nc2ccc(Cl)cc2)S1 (stereo unspecified) the results were PNC assembly inh 13, JMJD2E inh 7%, HPGD block -23% and ALDH1A1 block 25µM*.
Screening CCCN1C(=O)/C(=C/c2cc(C)n(C)c2C)SC1=Nc1ccc(OC)cc1 returned PNC assembly inh 11, JMJD2E inh -15%, HPGD block -17% and ALDH1A1 block 2µM*.
For Cc1nnc(SCC(=O)N2c3ccccc3CC2C)[nH]c1=O (stereo unspecified) the results were PNC assembly inh 47, JMJD2E inh -8%, HPGD block -26% and ALDH1A1 block 11µM*.
`COc1ccc(-c2c(C)oc3cc(O)cc(O)c3c2=O)cc1OC` gave PNC assembly inh -9, JMJD2E inh -3%, HPGD block -14% and ALDH1A1 block 1%.
`COc1ccccc1NC(=O)Cn1c(O)c(N=NC(=O)c2ccccc2O)c2ccccc21` gave JMJD2E inh -14% and ALDH1A1 block 1.6µM*.
`CCOC(=O)c1c(-c2ncc(C(F)(F)F)cc2Cl)noc1C` gave JMJD2E inh 8% and ALDH1A1 block 2%.
